Screening results (PubChem)
Pf growth 96h: Primary qHTS for delayed death inhibitors of the malarial parasite plastid, 96 hour incubation; hit rate 6.9% among 320,000; P. falciparum luciferase reporter growth, 96 h; Potency, µM (series often up to 28.7 µM), inactives show at the top dose activity change, negative = inhibition, hits mostly inhibitors; further: potency means the concentration at half of the fitted maximal effect; on the % scale 0 is the no-effect control and ±100 the full control effect
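P. falciparum expressing integrated firefly luciferase, in erythrocytes at 2% hematocrit, 0.05% parasitemia, incubated with compounds 96 h at 37 C, 5% CO2. Growth inhibition read as loss of luminescence; two-generation exposure targets delayed-death apicoplast inhibitors.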
Cycloheximide cs: Cycloheximide Counterscreen for Small Molecule Inhibitors of Shiga Toxin. cell reporter, cycloheximide protein synthesis inhibition counterscreen. max response, %. hit rate 12% among 300,000; in the data active means max response mostly above about 13%, no sharp cut-off; inactive means mostly below about 14%; further: read at 38.3 µM for the half of the compounds with a filed dose; 0% is about no effect
Pf growth 48h: Primary qHTS for delayed death inhibitors of the malarial parasite plastid, 48 hour incubation; P. falciparum luciferase growth in erythrocytes, 48 h; Potency, µM (titrated, usually from 28.7 µM), for the others: at the highest dose activity change, negative = inhibition, hits mostly inhibitors; hit rate 5.9% among 310,000; further: potency means the concentration at half of the fitted maximal effect; on the % scale 0 is the no-effect control and ±100 the full control effect
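First compound was added to culture medium, then infected red cells at 0.1% parasitemia and 2% hematocrit (final). After incubation at 37 C under 5% CO2, luciferase detection reagent was dispensed and light output recorded.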
Shiga toxin inh: A qHTS for Small Molecule Inhibitors of Shiga Toxin; AID 2315, 2010; Vero cells, Shiga toxin protein synthesis inhibition reporter; hit rate 9.2% among 290,000; inhibition, % at 38.7 µM; in the data active means inhibition mostly above about 28%, no sharp cut-off; inactive means mostly below about 43%; further: 0% is about no effect
LmPK inh: qHTS Assay for Inhibitors of Leishmania Mexicana Pyruvate Kinase (LmPK) | purified LmPK, Kinase-Glo ATP luminescence, 1 h | Potency, µM (highest dose often 57.5 µM), inactives show at the top dose activity change, negative = inhibition, actives largely listed as inhibitors | hit rate 0.37% among 290,000 | AID 1721, 2009; further: potency means the concentration at half of the fitted maximal effect; on the % scale 0 is the no-effect control and ±100 the full control effect
Target sequence (Q27686 whole entry, looked up): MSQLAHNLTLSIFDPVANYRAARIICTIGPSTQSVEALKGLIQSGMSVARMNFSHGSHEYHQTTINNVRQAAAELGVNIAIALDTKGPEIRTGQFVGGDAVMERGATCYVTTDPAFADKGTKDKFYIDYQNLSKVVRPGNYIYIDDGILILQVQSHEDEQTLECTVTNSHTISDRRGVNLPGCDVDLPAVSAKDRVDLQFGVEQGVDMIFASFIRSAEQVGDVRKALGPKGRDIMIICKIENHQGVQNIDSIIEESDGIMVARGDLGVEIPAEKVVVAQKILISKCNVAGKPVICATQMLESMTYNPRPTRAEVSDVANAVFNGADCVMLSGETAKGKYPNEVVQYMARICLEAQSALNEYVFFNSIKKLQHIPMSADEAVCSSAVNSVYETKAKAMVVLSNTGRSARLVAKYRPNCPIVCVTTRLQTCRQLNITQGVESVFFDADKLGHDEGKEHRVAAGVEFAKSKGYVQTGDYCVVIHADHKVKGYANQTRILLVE
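Kinase-Glo luminescence read after 1 h RT reaction of 0.1 nM LmPK with 0.5 mM PEP and 0.1 mM ADP. Activity scaled between uninhibited and enzyme-free controls.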
* marks the source's active call; other numbers are inactive results; ? = inconclusive; . = not tested or not shown; [ ] = remark or other dose. Hits are enriched below; roughly 22% of the tested compounds scored in any of these assays. Unless noted, the call rests on the fitted dose curve; in most records, active means well fitted inhibition curve with a large enough effect; inconclusive means small, poorly fitted or top-dose-only effect, or another doubt; inactive means no such curve, though single readings can be large or run the other way.

SMILES	Pf growth 96h	Cycloheximide cs	Pf growth 48h	Shiga toxin inh	LmPK inh
CCOC(=O)C1CCN(C(=O)/C=C/c2ccc3c(c2)OCO3)CC1	-46.6%	28.7*	131.5%	76.5	2.7%
O=C(CSc1ccc(F)cc1)Nc1ccc(C2SCCS2)cc1	100.0%	34.6*	107.9%	85.3*	3.6%
O=C(Nc1ccc(Cl)cn1)c1ccccc1[N+](=O)[O-]	?	18.4*	44.9%	44.6	-0.3%[11.5 µM]
N#Cc1ccccc1NS(=O)(=O)c1cc2c3c(c1)CCC(=O)N3CCC2	-2.8%	.	?	.	.
CSc1cccc(NC(=O)/C=C/c2ccc(Cl)cc2)c1	-28.4%	39.9*	-8.9%	51.1*	-8.5%
O=C(c1ccc2c(=O)n(CC3CCCO3)c(=S)[nH]c2c1)N1CCN(c2ccccc2)CC1 (configuration not stated)	38.1%	-2.3	13.0%	14.6	4.3%
CC1CCCC(C)N1C(=O)COC(=O)CNC(=O)c1ccccc1 (configuration not stated)	?	.	-0.7%	.	.
CCCC(=O)N=c1sc2c(OC)ccc(OC)c2n1C	43.6%	-2.9	41.6%	-2.1	-0.3%
CCOc1ccc(C(=O)Nc2ccc(S(=O)(=O)Nc3nccc(C)n3)cc2)cc1OCC	8.28µM*	-4.5	-27.4%	-9.7	0.2%
CC(=O)c1ccc(N2CCN(c3ncccn3)CC2)cc1	69.9%	28.9*	80.2%	48.3	0.3%
O=C1C2C(c3ccccc3)CC=CC2C(c2ccc(C(F)(F)F)cc2)N1Cc1ccccc1 (configuration not stated)	.	0.8	.	-4.4	.
CCN1CCN(CCC(=O)Nc2ccc3c(c2)OCO3)CC1	?	9.8	3.7%	23.3	-3.3%
O=S1(=O)C=C(Sc2nnc(-c3ccccc3)o2)c2ccccc21	2.1%	-5.4	3.7µM*	3.8	0.2%
CSc1nc2ccccc2n1Cc1c(Cl)cccc1Cl	11.7µM*	-2.0	.	-1.9	1.5%
c1ccc2c(c1)nc(Nc1ccc3c(c1)OCO3)c1nnnn12	64.6%	39.1*	10.4µM*	129.5*	-1.5%
CCOC(=O)c1c(-c2ccc(C)o2)csc1NC(=O)CSc1nnc(C)s1	168.7%	-0.8	11.7µM*	-6.5	1.0%
CC1CCN(C(=O)c2nc[nH]c2C(=O)N2CCC(C)CC2)CC1	35.7%	.	19.5%	.	.
O=C(CSc1nc(Cc2ccccc2)nc2ccccc12)c1ccc2c(c1)OCCO2	?	1.0	9.28µM*	23.5	0.2%
C/C(CC(=O)Nc1ccc(Cl)c(Cl)c1)=N\NC(N)=S	5.8%	-2.7	13.1µM*	18.6	7.2%
CC(C)(C)c1ccc(S(=O)(=O)Nc2noc3ccccc23)cc1	?	15.7	.	6.5	-4.9%
CCc1nc2nc(C)c(NS(=O)(=O)c3ccc(Cl)s3)c(=O)n2[nH]1	?	-2.6	?	-6.1	-2.0%
COc1ccc(OC)c(-n2c(C)ccc2-c2ccc(S(C)(=O)=O)cc2)c1	?	5.5	.	-3.4	5.1%
CN1CCN(C(=S)NC(=O)/C=C/c2ccccc2)CC1	.	18.8	9.3%	32.6	-3.1%
O=C(COc1nc2ccccc2nc1N1CCOCC1)Nc1cccc(S(=O)(=O)N2CCCCC2)c1	?	-1.8	-23.1%	-15.2	-2.8%
COc1cc(C2c3c(-c4ccccc4O)n[nH]c3C(=O)N2Cc2ccco2)cc(OC)c1OC (configuration not stated)	7.38µM*	-0.7	11.7µM*	17.1	5.0%
SMILES	Pf growth 96h	Cycloheximide cs	Pf growth 48h	Shiga toxin inh	LmPK inh
CCc1ccc2nc(NC(=O)c3ccc(N4C(=O)CCC4=O)cc3)sc2c1	47.8%	22.0*	37.1%	38.3*	-0.6%
CCOc1ccc(N(CC(=O)Nc2ccc(C)c(C)c2)S(C)(=O)=O)cc1	9.8%	78.0*	121.7%	106.7*	6.9%
CCCc1c(CC)c(=N)c2ccccc2n1C	1.9%	7.6	0.329µM*	36.9	0.6%
[O-][n+]1c(/C=C/c2ccccc2)ccc2ccccc21	6.57µM*	28.7*	110.3%	30.9*	?
N#Cc1nc(-c2ccc(OCc3ccc(Cl)cc3)cc2)oc1N1CCC(C(N)=O)CC1	-0.3%	-1.6	.	-14.5	2.4%
COc1ccc(C)cc1S(=O)(=O)N1CCCC(C(=O)N2CCN(c3ccccc3F)CC2)C1 (configuration not stated)	?	-2.0	10.4µM*	-1.9	1.2%
O=C(CCC1CCCN(C(=O)C2=CCCCC2)C1)N1CCN(c2ccccn2)CC1 (configuration not stated)	6.8%	-2.8	?	18.0	-8.3%
CCOC(=O)c1c(NC(=S)Nc2ccccc2)sc2c1CCCCC2	72.2%	-2.1	4.4%	9.1	0.1%
COC(=O)c1sccc1NC(=O)/C=C/c1ccc(Cl)cc1	13.1µM*	8.9	119.6%	39.3	-8.6%
Cc1sc2c(c1C)C(O)=C(C(=O)Nc1ccccc1)S(=O)(=O)N2C	?	7.6	-9.3%	-15.0	2.7%
COc1ccc(S(=O)(=O)NCC2CCCO2)cc1NC(=O)c1ccc(Cl)cc1 (configuration not stated)	0.7%	.	-6.9%	.	.
CC1CCCCC12NC(=O)N(CC(=O)OCC(=O)N(C)C1CCCCC1)C2=O (configuration not stated)	16.7%	.	18.9%	.	.
COc1cc2cc(CN(CCCN3CCOCC3)C(=O)Nc3ccc(F)cc3)c(=O)[nH]c2cc1OC	39.9%	11.8	13.1µM*	-21.5	-5.7%
C/C(=N\Nc1ccc(Cl)c(C(=O)O)c1)c1cccc([N+](=O)[O-])c1	90.1%	80.4*	47.5%	158.6*	-10.9%
O=C(COc1ccccc1)NCC(=O)NC1=NCCS1	9.9%	-2.7	25.7%	-10.8	-0.8%
O=C(CN(C(=O)c1csnn1)c1cccc(C(F)(F)F)c1)NC1CCCC1	21.9%	-1.9	1.5%	-13.2	-2.7%
COc1cccc(C(=O)Nc2cccnc2)c1	.	48.3*	87.2%	69.9	-24.9%
COCCNC(=O)c1cccc(OC2CCN(C(C)COc3ccccc3)CC2)c1 (configuration not stated)	?	-3.6	?	-5.3	-0.6%
COc1ccc(S(=O)(=O)NC(Cc2ccccc2)C(=O)O)cc1 (configuration not stated)	28.1%	-2.5	19.6%[0.00184 µM]	-5.2	3.1%
Cc1cc(C)cc(NC(=O)CC2Oc3ccc(C)cc3NC2=O)c1 (configuration not stated)	?	-8.6	0.0%	-14.5	0.5%
CCc1cccc(OCC(=O)Nc2cc(Cl)ccc2-n2cncn2)c1	?	.	13.1µM*	.	.
CCc1ccc(N2C(=O)c3cc(N4CCOCC4)c([N+](=O)[O-])cc3C2=O)cc1	7.38µM*	-3.1	4.3%	17.5	3.8%
CNC(=O)c1c(NC(=O)c2cccc(N3C(=O)CCC3=O)c2)sc2c1CCCC2	11.6%	16.2	15.8%	25.4	1.2%
COc1ccc2c(c1)cc(C)c1nnc(SCC(=O)N3CCN(C(=O)c4ccco4)CC3)n12	11.5%	-4.9	-19.7%	12.6	-2.8%
CC[C@@]12C(=O)N(c3cccc(Cl)c3)C(=O)N1[C@H](c1cccc(C)c1)[C@@H]1C(=O)N(Cc3ccccc3)C(=O)[C@@H]12	5.22µM*	.	4.65µM*	.	.
CCCC(=O)Nc1ccc(Cl)c(NC(=O)c2ccco2)c1	.	6.5	19.1%	-2.8	6.3%
NC(=O)[C@@H]1CC2(CC(c3cccc(NC(=O)CC(c4ccccc4)c4ccccc4)c3)=NO2)CN1C(=O)COc1ccc(Cl)cc1 (some centres not stated)	11.7µM*	4.0	?	6.3	-1.7%
O=C(/C=C/c1cccc(Cl)c1)Nc1ccncc1	13.7%	37.8*	-7.8%	53.0*	0.2%
COc1cccc(C2c3[nH]c4ccccc4c3CCN2C(=O)c2ccccc2F)c1OC (configuration not stated)	?	-1.7	9.28µM*	-7.2	-2.8%
